Results reported in PubChem BioAssay (EPA / NIEHS).
Results filed as inconclusive are left out. The source made the active and inactive calls. How the source made its calls: active means hit-call score of the fitted dose curve at least 0.9, where 1 is the maximum; inconclusive means response in the unintended direction; inactive means score below 0.9.

Molecular target: Ratio of Nucleoli Translocation and Cytoplasm, AR (gene 367) (UniProt P10275)
Experiment: UPITT_HCI_U2OS_AR_TIF2_Nucleoli_Cytoplasm_Ratio_Antagonist: University of Pittsburgh U2OS Androgen Receptor-Transcriptional Intermediary Factor 2 (AR-TIF2) Antagonism High Content Imaging Assay for Ratio of Nucleoli Translocation and Cytoplasm (AID 2283999);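 further: antagonists lower the DHT-driven ratio of nucleolar to cytoplasmic red signal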
Procedure, shortened: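 U2OS cells expressing RFP-tagged human AR and GFP-tagged TIF2; compounds tested at 20 uM final (0.2% DMSO) in primary screen, 0.195–50 uM (0.5% DMSO) for concentration response. Readout: nucleolar-to-cytoplasmic red fluorescence ratio by high-content imaging, fitted relative to DHT.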

Sequence of Ratio of Nucleoli Translocation and Cytoplasm, AR (gene 367) (P10275 whole entry, looked up): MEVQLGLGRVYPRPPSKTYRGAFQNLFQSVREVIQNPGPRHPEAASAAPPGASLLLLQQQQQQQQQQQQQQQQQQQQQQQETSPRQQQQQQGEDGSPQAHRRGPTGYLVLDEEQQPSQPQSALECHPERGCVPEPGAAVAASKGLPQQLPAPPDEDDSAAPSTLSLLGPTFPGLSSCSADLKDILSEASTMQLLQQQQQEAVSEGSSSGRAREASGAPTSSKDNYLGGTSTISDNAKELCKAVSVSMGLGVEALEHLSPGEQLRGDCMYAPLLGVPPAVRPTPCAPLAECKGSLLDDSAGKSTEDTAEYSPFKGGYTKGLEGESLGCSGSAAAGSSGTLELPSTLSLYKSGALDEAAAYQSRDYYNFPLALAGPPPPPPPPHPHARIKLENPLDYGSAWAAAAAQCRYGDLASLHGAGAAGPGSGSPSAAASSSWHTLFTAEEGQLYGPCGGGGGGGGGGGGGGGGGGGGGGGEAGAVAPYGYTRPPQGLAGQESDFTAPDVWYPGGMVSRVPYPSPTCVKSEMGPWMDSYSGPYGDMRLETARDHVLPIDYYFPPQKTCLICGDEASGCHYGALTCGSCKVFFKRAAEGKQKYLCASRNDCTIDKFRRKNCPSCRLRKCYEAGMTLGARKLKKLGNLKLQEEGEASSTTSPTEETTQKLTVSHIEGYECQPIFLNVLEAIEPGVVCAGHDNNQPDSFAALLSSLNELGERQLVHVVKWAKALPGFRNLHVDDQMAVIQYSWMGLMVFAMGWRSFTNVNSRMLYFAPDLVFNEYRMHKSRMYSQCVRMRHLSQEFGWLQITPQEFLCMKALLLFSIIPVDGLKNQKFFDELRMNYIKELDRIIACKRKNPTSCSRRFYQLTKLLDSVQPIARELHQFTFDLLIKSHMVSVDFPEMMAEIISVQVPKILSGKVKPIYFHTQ

Compound	AC50	outcome
O=C1C=CC(=O)N1c1ccccc1	5.34 µM (active)	–
CCCCCCCCCCCCC[N+](C)(C)Cc1ccccc1	13.7 µM (active)	–
CCN=c1cc2oc3cc(NCC)c(C)cc3c(-c3ccccc3C(=O)OCC)c-2cc1C	0.753 µM (active)	–
C[C@]12CC[C@H]3C(=CCc4cc(O)ccc43)[C@@H]1CCC2=O	3.04 µM (active)	–
CCCCCCCC/C=C\CCCCCCCC(=O)OCC(O)CO (stereo not given)	–	inactive
CCc1ccc(C)nc1	–	inactive
CCCCCCCCCc1ccc(OCCO)cc1	–	inactive
CCN=C1C=CC(=C(c2ccc(N(CC)CC)cc2)c2ccc(N(CC)CC)cc2)c2ccccc21	4.7 µM (active)	–
COCCOCCC[Si](C)(O[Si](C)(C)C)O[Si](C)(C)C	–	inactive
CCCCCCCCCCCCCC[P+](CCCC)(CCCC)CCCC	9.75 µM (active)	–
